# In the supplement of paper PMC8728848:
# This excerpt belongs to a sample that is enriched for the strongest signals.
# How the values were obtained:
# Experiment in all cases: glycan array binding signal (z-score within array); higher = stronger binding
# Settings in all cases: glycan notation: IUPAC condensed, linker removed
# Fuc(a1-2)Gal(b1-3)GlcNAc = target: Fuc(a1-2)Gal(b1-3)GlcNAc
# In short: (§1)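 The Consortium for Functional Glycomics database supplied 3228 glycan arrays, of which those lacking an available protein sequence were dropped. The binding signal, a within-array Z-score, was averaged across arrays of the same protein sequence and across linkers. Negative scores can be read as non-binding.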
# [1] = target: Fuc(a1-2)Gal(b1-3)GlcNAc(b1-3)[Gal(b1-4)GlcNAc(b1-6)]Gal(b1-4)Glc
# In short: as §1
# [2] = target: Fuc(a1-2)Gal(b1-4)[Fuc(a1-3)]GlcNAc(b1-2)Man(a1-3)[Fuc(a1-2)Gal(b1-4)[Fuc(a1-3)]GlcNAc(b1-2)Man(a1-6)]Man(b1-4)GlcNAc(b1-4)[Fuc(a1-6)]GlcNAc
# In short: as §1
# [3] = target: Fuc(a1-2)Gal(b1-4)[Fuc(a1-3)]GlcNAc(b1-3)Gal(b1-4)[Fuc(a1-3)]GlcNAc(b1-3)Gal(b1-4)[Fuc(a1-3)]GlcNAc
# In short: as §1
# [4] = target: Fuc(a1-2)[Gal(a1-3)]Gal(b1-4)GlcNAc(b1-2)Man(a1-3)[Fuc(a1-2)[Gal(a1-3)]Gal(b1-4)GlcNAc(b1-2)Man(a1-6)]Man(b1-4)GlcNAc(b1-4)GlcNAc
# In short: as §1
# [5] = target: Fuc(a1-2)[Gal(a1-3)]Gal(b1-4)GlcNAc(b1-6)GalNAc
# In short: as §1
# [6] = target: Fuc(a1-2)[GalNAc(a1-3)]Gal(b1-4)GlcNAc
# In short: as §1
# [7] = target: Fuc(a1-3)[Gal(b1-4)]GlcNAc(b1-3)Gal(b1-4)[Fuc(a1-3)]GlcNAc(b1-3)Gal(b1-4)[Fuc(a1-3)]GlcNAc
# In short: as §1
# [8] = target: Fuc(a1-3)[Gal(b1-4)]GlcNAc6S
# In short: as §1
# [9] = target: Fuc(a1-3)[Gal3S(b1-4)]GlcNAc
# In short: as §1
# [10] = target: Fuc(a1-3)[Gal3S(b1-4)]GlcNAc6S
# In short: as §1
# [11] = target: Fuc(a1-3)[GalNAc(b1-4)]GlcNAc
# In short: as §1
# Gal(a1-3)Gal(b1-4)GlcNAc = target: Gal(a1-3)Gal(b1-4)GlcNAc
# In short: as §1
# [12] = target: Gal(a1-3)Gal(b1-4)GlcNAc(b1-6)GalNAc
# In short: as §1
# Gal(a1-4)Gal(b1-4)Glc = target: Gal(a1-4)Gal(b1-4)Glc
# In short: as §1
# Gal(b1-3)GalNAc = target: Gal(b1-3)GalNAc
# In short: as §1
# Gal(b1-3)GalNAc(b1-3)Gal = target: Gal(b1-3)GalNAc(b1-3)Gal
# In short: as §1
# [13] = target: Gal(b1-3)GlcNAc(a1-3)Gal(b1-4)GlcNAc
# In short: as §1
# [14] = target: Gal(b1-3)GlcNAc(b1-2)Man(a1-3)[Gal(b1-3)GlcNAc(b1-2)Man(a1-6)]Man(b1-4)GlcNAc(b1-4)[Fuc(a1-6)]GlcNAc
# In short: as §1
# [15] = target: Gal(b1-3)GlcNAc(b1-3)Gal(b1-4)GlcNAc(b1-3)Gal(b1-4)GlcNAc(b1-2)[Gal(b1-3)GlcNAc(b1-3)Gal(b1-4)GlcNAc(b1-3)Gal(b1-4)GlcNAc(b1-6)]Man(a1-6)[Gal(b1-3)GlcNAc(b1-3)Gal(b1-4)GlcNAc(b1-3)Gal(b1-4)GlcNAc(b1-2)Man(a1-3)]Man(b1-4)GlcNAc(b1-4)[Fuc(a1-6)]GlcNAc
# In short: as §1
# [16] = target: Gal(b1-3)GlcNAc(b1-6)[Gal(b1-3)]GalNAc
# In short: as §1
# [17] = target: Gal(b1-3)[Fuc(a1-4)]GlcNAc(b1-2)Man(a1-3)[Gal(b1-3)[Fuc(a1-4)]GlcNAc(b1-2)Man(a1-6)]Man(b1-4)GlcNAc(b1-4)[Fuc(a1-6)]GlcNAc
# In short: as §1
# [18] = target: Gal(b1-4)GlcNAc(b1-2)[Gal(b1-4)GlcNAc(b1-6)]Man(a1-6)[GlcNAc(b1-4)][Gal(b1-4)GlcNAc(b1-2)Man(a1-3)]Man(b1-4)GlcNAc(b1-4)GlcNAc
# In short: as §1
# [19] = target: Gal(b1-4)GlcNAc(b1-3)Gal(b1-4)GlcNAc(b1-3)Gal(b1-4)GlcNAc(b1-3)Gal(b1-4)GlcNAc(b1-3)Gal(b1-4)GlcNAc(b1-3)Gal(b1-4)GlcNAc(b1-2)Man(a1-3)[Gal(b1-4)GlcNAc(b1-3)Gal(b1-4)GlcNAc(b1-3)Gal(b1-4)GlcNAc(b1-3)Gal(b1-4)GlcNAc(b1-3)Gal(b1-4)GlcNAc(b1-3)Gal(b1-4)GlcNAc(b1-2)Man(a1-6)]Man(b1-4)GlcNAc(b1-4)GlcNAc
# In short: as §1
# [20] = target: Gal(b1-4)GlcNAc(b1-3)[Gal(b1-4)GlcNAc(b1-6)]Gal(b1-4)GlcNAc
# In short: as §1
# Gal3S(b1-4)Glc6S = target: Gal3S(b1-4)Glc6S
# In short: as §1
# GalNAc(a1-3)Gal = target: GalNAc(a1-3)Gal
# In short: as §1
# GalNAc(b1-3)GalNAc = target: GalNAc(b1-3)GalNAc
# In short: as §1
# GalNAc(b1-4)Gal(b1-4)Glc = target: GalNAc(b1-4)Gal(b1-4)Glc
# In short: as §1
# [21] = target: GalNAc(b1-4)GlcNAc(b1-2)Man
# In short: as §1
# Glc(a1-4)Glc = target: Glc(a1-4)Glc
# In short: as §1
# Glc(a1-6)Glc(a1-6)Glc = target: Glc(a1-6)Glc(a1-6)Glc
# In short: as §1
# [22] = target: GlcNAc(b1-2)[GlcNAc(b1-4)]Man(a1-3)[GlcNAc(b1-4)][GlcNAc(b1-2)[GlcNAc(b1-6)]Man(a1-6)]Man(b1-4)GlcNAc(b1-4)GlcNAc
# In short: as §1
# [23] = target: GlcNAc(b1-3)Gal(b1-4)GlcNAc(b1-3)Gal(b1-4)GlcNAc(b1-2)Man(a1-3)[GlcNAc(b1-3)Gal(b1-4)GlcNAc(b1-3)Gal(b1-4)GlcNAc(b1-2)Man(a1-6)]Man(b1-4)GlcNAc(b1-4)[Fuc(a1-6)]GlcNAc
# In short: as §1
# [24] = target: GlcNAc(b1-3)Gal(b1-4)GlcNAc(b1-6)[Gal(b1-3)]GalNAc
# In short: as §1
# GlcNAc(b1-3)Man = target: GlcNAc(b1-3)Man
# In short: as §1
# [25] = target: GlcNAc(b1-4)[GlcNAc(b1-6)]GalNAc
# In short: as §1
# Kdn(a2-3)Gal(b1-4)Glc = target: Kdn(a2-3)Gal(b1-4)Glc
# In short: as §1
# [26] = target: Man(a1-2)Man(a1-3)[Man(a1-2)Man(a1-6)]Man
# In short: as §1
# Man(a1-3)[Man(a1-6)]Man = target: Man(a1-3)[Man(a1-6)]Man
# In short: as §1
# [27] = target: Neu5Ac(a2-3)Gal(b1-3)GlcNAc(b1-3)GalNAc
# In short: as §1
# [28] = target: Neu5Ac(a2-6)Gal(b1-4)GlcNAc(b1-2)Man(a1-3)Man(b1-4)GlcNAc(b1-4)GlcNAc
# In short: as §1
# [29] = target: Neu5Ac(a2-6)Gal(b1-4)GlcNAc(b1-2)Man(a1-3)[Neu5Ac(a2-6)Gal(b1-4)GlcNAc(b1-2)Man(a1-6)]Man(b1-4)GlcNAc(b1-4)GlcNAc
# In short: as §1
# [30] = target: Neu5Ac(a2-8)Neu5Ac(a2-3)Gal(b1-3)GalNAc(b1-4)[Neu5Ac(a2-8)Neu5Ac(a2-3)]Gal(b1-4)Glc
# In short: as §1
# [31] = target: Neu5Ac(a2-8)Neu5Ac(a2-3)[Gal(b1-3)GalNAc(b1-4)]Gal(b1-4)Glc
# In short: as §1
# Neu5Gc(a2-3)Gal(b1-4)Glc = target: Neu5Gc(a2-3)Gal(b1-4)Glc
# In short: as §1
binder,measurement,setting,value
OS9 (Arabidopsis thaliana) (protein) MRGSHHHHHHGMASMTGGQQMGRDLYDDDDKSRLQIFPAHLVGTFSRNNREPKYKIEFLPEDSPFHPGDNLESMVMLDKHGNRFLCYLPKEEKATSGWTSSQQNISTVMMETQQLVKLKTPDELLQPLSEKCLFRQEGWWSYEFCHQKYVRQLHVEDENKIVQEFFLGTFDPEATAAFNQTVSDASTDASQRYHSHVYTNGTTCDLTGSPREVEVRFVCAETRAMVTSITELSTCKYALTVQCPTLCKHPLFQLEKPVSHTIHCNAIPVEEDATRNKEEQAVDESPKMIADS,glycan array binding signal (z-score),Fuc(a1-2)Gal(b1-3)GlcNAc,-0.466
same,glycan array binding signal (z-score),[1],2.66
same,glycan array binding signal (z-score),[2],-0.608
same,glycan array binding signal (z-score),[3],4.22
same,glycan array binding signal (z-score),[4],3.36
same,glycan array binding signal (z-score),[5],0.051
same,glycan array binding signal (z-score),[6],-0.828
same,glycan array binding signal (z-score),[7],-0.881
same,glycan array binding signal (z-score),[8],3.45
same,glycan array binding signal (z-score),[9],1.51
same,glycan array binding signal (z-score),[10],-0.706
same,glycan array binding signal (z-score),[11],0.056
same,glycan array binding signal (z-score),Gal(a1-3)Gal(b1-4)GlcNAc,-0.724
same,glycan array binding signal (z-score),[12],0.243
same,glycan array binding signal (z-score),Gal(a1-4)Gal(b1-4)Glc,2.7
same,glycan array binding signal (z-score),Gal(b1-3)GalNAc,-0.097
same,glycan array binding signal (z-score),Gal(b1-3)GalNAc(b1-3)Gal,3.02
same,glycan array binding signal (z-score),[13],-1.06
same,glycan array binding signal (z-score),[14],-0.157
same,glycan array binding signal (z-score),[15],2.88
same,glycan array binding signal (z-score),[16],0.651
same,glycan array binding signal (z-score),[17],7.5
same,glycan array binding signal (z-score),[18],-0.016
same,glycan array binding signal (z-score),[19],0.798
same,glycan array binding signal (z-score),[20],1.43
same,glycan array binding signal (z-score),Gal3S(b1-4)Glc6S,0.366
same,glycan array binding signal (z-score),GalNAc(a1-3)Gal,-0.979
same,glycan array binding signal (z-score),GalNAc(b1-3)GalNAc,0.839
same,glycan array binding signal (z-score),GalNAc(b1-4)Gal(b1-4)Glc,2.57
same,glycan array binding signal (z-score),[21],3.58
same,glycan array binding signal (z-score),Glc(a1-4)Glc,1.98
same,glycan array binding signal (z-score),Glc(a1-6)Glc(a1-6)Glc,-0.542
same,glycan array binding signal (z-score),[22],0.258
same,glycan array binding signal (z-score),[23],-0.144
same,glycan array binding signal (z-score),[24],0.094
same,glycan array binding signal (z-score),GlcNAc(b1-3)Man,0.127
same,glycan array binding signal (z-score),[25],-0.3
same,glycan array binding signal (z-score),Kdn(a2-3)Gal(b1-4)Glc,0.473
same,glycan array binding signal (z-score),[26],0.462
same,glycan array binding signal (z-score),Man(a1-3)[Man(a1-6)]Man,-0.078
same,glycan array binding signal (z-score),[27],0.474
same,glycan array binding signal (z-score),[28],6.74
same,glycan array binding signal (z-score),[29],-0.5
same,glycan array binding signal (z-score),[30],-0.384
same,glycan array binding signal (z-score),[31],1.47
same,glycan array binding signal (z-score),Neu5Gc(a2-3)Gal(b1-4)Glc,-1.01
